Test results: PubChem BioAssay
Activity calls are given as the source filed them.

Key:
[1] = tested on: Plasmodium falciparum Sir2 (PF13_0152, Sir2A); test: Plasmodium falciparum Sir2A binding compounds – biochemical, small-molecule microarray, 635 nm fluorescence, primary screen (AID 1098); settings: fluorescence 635 nm, higher = more signal;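 note: score merges spot fluorescence intensity with its signal-to-noise ratio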
[2] = probe aDKK1 binding to arrayed compounds – biochemical, biotinylated probe, 635/667 nm fluorescence, primary screen (AID 1099); settings: small-molecule microarray, higher = more signal;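 note: score merges 667nm spot fluorescence with signal to noise across triplicate slides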
[3] = probe aCHRDL2 binding to arrayed compounds – biochemical, biotinylated probe, 635/667 nm fluorescence, primary screen (AID 1100); settings: small-molecule microarray, higher = more signal
[4] = change in splice reporter luminescence, either direction, cell-based, HEK293, spliceosome inhibition project, primary screen (AID 1101); settings: HEK293 splicing luciferase reporter, 24 h, higher = more signal, called active from +8 up or from −8 down;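 note: HEK293 cells carrying a splicing-competent luciferase reporter gene; test concentration not given here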
[5] = target: Fibroblast growth factor 10 (Homo sapiens) (UniProt O15520); test: compounds binding fibroblast growth factor 10 – biochemical, small-molecule microarray, 635 nm fluorescence, primary screen (AID 1102); settings: FGF10 binding, fluorescence 635 nm, higher = more signal
Sequence of Fibroblast growth factor 10 (Homo sapiens) (O15520 whole entry, looked up): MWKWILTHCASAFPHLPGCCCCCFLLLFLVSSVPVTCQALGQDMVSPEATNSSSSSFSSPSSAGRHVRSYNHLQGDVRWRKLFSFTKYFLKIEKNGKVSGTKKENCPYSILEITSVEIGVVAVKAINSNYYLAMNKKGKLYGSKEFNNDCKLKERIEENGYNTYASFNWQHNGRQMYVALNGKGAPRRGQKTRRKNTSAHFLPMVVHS

[6] = tested on: glycogen synthase kinase-3 (GSK3A per assay name; protocol says GSK3B); test: compounds binding glycogen synthase kinase-3 – biochemical, small-molecule microarray, 635 nm fluorescence, GSK3A, primary screen (AID 1103); settings: fluorescence 635 nm, higher = more signal; note: the record names both GSK3A and GSK3B
[7] = target: Epidermal growth factor receptor (Homo sapiens) (UniProt P00533); test: compounds binding epidermal growth factor receptor – biochemical, small-molecule microarray, 635 nm fluorescence, primary screen (AID 1104); settings: EGFR binding, higher = more signal;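 note: score merges 667 nm emission intensity with spot signal to noise over triplicate slides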
Sequence of Epidermal growth factor receptor (Homo sapiens) (P00533 whole entry, looked up): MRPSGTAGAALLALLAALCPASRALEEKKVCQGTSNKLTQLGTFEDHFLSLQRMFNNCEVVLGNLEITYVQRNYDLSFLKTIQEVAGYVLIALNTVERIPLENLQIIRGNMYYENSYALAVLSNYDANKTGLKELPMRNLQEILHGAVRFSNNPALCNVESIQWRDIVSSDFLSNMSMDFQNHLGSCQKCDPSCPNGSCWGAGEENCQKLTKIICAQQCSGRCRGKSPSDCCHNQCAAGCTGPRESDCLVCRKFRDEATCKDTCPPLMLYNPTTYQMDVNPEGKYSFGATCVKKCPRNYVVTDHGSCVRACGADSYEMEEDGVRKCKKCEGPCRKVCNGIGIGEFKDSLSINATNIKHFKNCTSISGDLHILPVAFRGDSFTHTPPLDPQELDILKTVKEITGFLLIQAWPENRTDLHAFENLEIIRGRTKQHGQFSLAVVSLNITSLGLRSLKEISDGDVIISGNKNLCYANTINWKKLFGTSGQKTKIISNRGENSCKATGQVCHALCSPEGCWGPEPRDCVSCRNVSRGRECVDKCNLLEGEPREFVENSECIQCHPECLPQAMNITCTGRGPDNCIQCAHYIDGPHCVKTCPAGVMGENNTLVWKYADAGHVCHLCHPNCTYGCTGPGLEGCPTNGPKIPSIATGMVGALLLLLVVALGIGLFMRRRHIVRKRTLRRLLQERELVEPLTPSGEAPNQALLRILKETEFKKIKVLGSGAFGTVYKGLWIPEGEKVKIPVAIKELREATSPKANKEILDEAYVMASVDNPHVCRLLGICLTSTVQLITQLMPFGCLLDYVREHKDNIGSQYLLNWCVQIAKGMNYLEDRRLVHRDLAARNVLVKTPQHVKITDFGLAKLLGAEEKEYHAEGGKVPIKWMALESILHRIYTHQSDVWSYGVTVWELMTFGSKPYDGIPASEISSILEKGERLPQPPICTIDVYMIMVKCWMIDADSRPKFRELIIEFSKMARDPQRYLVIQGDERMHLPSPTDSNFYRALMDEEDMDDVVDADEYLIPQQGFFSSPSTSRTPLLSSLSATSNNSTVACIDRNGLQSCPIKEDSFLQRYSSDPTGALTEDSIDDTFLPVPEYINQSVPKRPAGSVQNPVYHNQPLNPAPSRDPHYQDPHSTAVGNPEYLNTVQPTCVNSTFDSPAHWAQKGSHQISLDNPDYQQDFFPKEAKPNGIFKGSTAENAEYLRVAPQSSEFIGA

[8] = target: Follistatin-related protein 3 (Homo sapiens) (UniProt O95633); test: compounds binding follistatin-related protein 3 – biochemical, small-molecule microarray, 635 nm fluorescence, primary screen (AID 1105); settings: FSTL3 binding, higher = more signal;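 note: score merges emission near 667 nm and signal to noise per printed spot across three slides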
Sequence of Follistatin-related protein 3 (Homo sapiens) (O95633 whole entry, looked up): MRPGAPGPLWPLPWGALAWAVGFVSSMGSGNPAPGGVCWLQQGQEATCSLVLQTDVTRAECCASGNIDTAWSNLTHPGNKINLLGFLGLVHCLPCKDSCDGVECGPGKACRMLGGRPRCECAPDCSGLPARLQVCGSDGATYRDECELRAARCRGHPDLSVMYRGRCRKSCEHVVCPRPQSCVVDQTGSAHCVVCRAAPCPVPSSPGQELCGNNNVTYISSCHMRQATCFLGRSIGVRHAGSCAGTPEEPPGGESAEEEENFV

[9] = target: Dickkopf-related protein 1 (Homo sapiens) (UniProt O94907); test: small molecules binding DKK1 protein – biochemical, small-molecule microarray, 635 nm fluorescence scan, primary screen (AID 1106); settings: higher = more signal;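 note: score merges emission near 667 nm with signal to noise over three replicate slides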
Sequence of Dickkopf-related protein 1 (Homo sapiens) (O94907 whole entry, looked up): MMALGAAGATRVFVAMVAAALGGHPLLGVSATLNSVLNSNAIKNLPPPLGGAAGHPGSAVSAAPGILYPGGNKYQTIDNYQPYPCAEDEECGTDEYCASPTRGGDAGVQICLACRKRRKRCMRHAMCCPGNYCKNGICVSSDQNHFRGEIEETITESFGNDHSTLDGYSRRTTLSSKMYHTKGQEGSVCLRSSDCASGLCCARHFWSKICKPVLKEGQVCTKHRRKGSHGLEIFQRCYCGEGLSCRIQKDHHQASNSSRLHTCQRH

[10] = tested on: Inhibin beta A chain (activin A); test: small molecules binding activin A – biochemical, small-molecule microarray, 635 nm fluorescence scan, primary screen (AID 1107); settings: INHBA, higher = more signal;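 note: mouse activin A protein probed at 4.33 µg/mL on printed slides; score merges bound-protein fluorescence near 667 nm with spot signal-to-noise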
[11] = tested on: Human papillomavirus type 1a protein E7 (residues 44-93); test: small molecules binding HPV E7 44-93 – biochemical, small-molecule microarray, residues 44-93, 635 nm fluorescence, primary screen (AID 1108); settings: fluorescence 635 nm, higher = more signal;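 note: E7 fragment applied at 1 µg/mL in TBST for 1 h at 4 C; score combines spot fluorescence with its signal to noise ratio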
[12] = hepatitis C replication reporter changes, two-sided – Huh7 cells, luciferase reporter, HCV replication inhibitor project, primary screen (AID 1109); settings: Huh7 HCV replicon luciferase reporter, 48 h; higher = more signal;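 note: huh7 hepatoma cells harbouring a luciferase neomycin HCV replicon reporter; luciferase luminescence as measure of HCV replicon replication; test concentration not given here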
[13] = target: Left-right determination factor 2 (Homo sapiens) (UniProt O00292); test: small molecules binding LEFTY2 protein – biochemical, small-molecule microarray, 635 nm fluorescence scan, primary screen (AID 1110); settings: higher = more signal
Sequence of Left-right determination factor 2 (Homo sapiens) (O00292 whole entry, looked up): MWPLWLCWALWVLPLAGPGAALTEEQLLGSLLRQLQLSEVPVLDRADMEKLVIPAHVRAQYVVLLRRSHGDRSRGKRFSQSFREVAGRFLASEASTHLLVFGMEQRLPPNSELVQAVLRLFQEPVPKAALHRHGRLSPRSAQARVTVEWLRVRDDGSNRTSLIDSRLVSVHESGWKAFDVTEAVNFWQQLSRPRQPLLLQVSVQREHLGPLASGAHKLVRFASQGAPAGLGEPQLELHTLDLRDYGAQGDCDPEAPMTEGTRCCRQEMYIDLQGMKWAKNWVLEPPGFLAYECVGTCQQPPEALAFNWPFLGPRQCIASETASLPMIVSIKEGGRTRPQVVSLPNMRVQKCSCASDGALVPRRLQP

[14] = target: Calmodulin-1 (Homo sapiens) (UniProt P0DP23); test: small molecules binding calmodulin-1 with EGTA – biochemical, small-molecule microarray, Cy5-labelled CALM1, profiling panel (AID 1111); settings: Cy5-CALM1 binding fluorescence, higher = more signal;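 note: labelled calmodulin applied in Tris saline Tween buffer holding calcium plus EGTA and DTT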
[15] = target: Calmodulin-1 (Homo sapiens) (UniProt P0DP23); test: small molecules binding Ca-loaded calmodulin-1 – biochemical, small-molecule microarray, Cy5-labelled CALM1, plus calcium, artefact control for SMM control-protein annotation, profiling panel (AID 1112); settings: Cy5-CALM1 binding fluorescence, higher = more signal;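 note: score merges spot fluorescence with signal to noise from triplicate slides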
[16] = probe aWnt5a binding to arrayed compounds – biochemical, biotinylated probe, 635/667 nm fluorescence, primary screen (AID 1113); settings: small-molecule microarray, higher = more signal;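 note: score merges 667 nm fluorescence intensity with signal-to-noise per printed feature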
[17] = probe aShh binding to arrayed compounds – biochemical, biotinylated probe, 635/667 nm fluorescence, primary screen (AID 1114); settings: small-molecule microarray, higher = more signal;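 note: probe is biotin-labelled aShh protein from a stem cell growth factor screen; measures binding of labelled protein to compounds printed on the slide; score merges feature fluorescence at 667 nm with signal-to-noise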
[18] = probe aNog binding to arrayed compounds – biochemical, biotinylated probe, 635/667 nm fluorescence, primary screen (AID 1115); settings: small-molecule microarray, higher = more signal;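 note: probe is biotinylated aNog protein used at 0.15 µg/mL for 1 h at 4 C; z-score combines 667 nm fluorescence of each spot with its signal to noise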
[19] = target: Torsin-1A-interacting protein 1 (Homo sapiens) (UniProt Q5JTV8); test: compound microarray binding of lysate hLAP1 – cell lysate, small-molecule microarray, COS7 lysate, 635/667 nm fluorescence, primary screen (AID 1116); settings: 635 nm fluorescence, higher = more signal
Sequence of Torsin-1A-interacting protein 1 (Homo sapiens) (Q5JTV8 whole entry, looked up): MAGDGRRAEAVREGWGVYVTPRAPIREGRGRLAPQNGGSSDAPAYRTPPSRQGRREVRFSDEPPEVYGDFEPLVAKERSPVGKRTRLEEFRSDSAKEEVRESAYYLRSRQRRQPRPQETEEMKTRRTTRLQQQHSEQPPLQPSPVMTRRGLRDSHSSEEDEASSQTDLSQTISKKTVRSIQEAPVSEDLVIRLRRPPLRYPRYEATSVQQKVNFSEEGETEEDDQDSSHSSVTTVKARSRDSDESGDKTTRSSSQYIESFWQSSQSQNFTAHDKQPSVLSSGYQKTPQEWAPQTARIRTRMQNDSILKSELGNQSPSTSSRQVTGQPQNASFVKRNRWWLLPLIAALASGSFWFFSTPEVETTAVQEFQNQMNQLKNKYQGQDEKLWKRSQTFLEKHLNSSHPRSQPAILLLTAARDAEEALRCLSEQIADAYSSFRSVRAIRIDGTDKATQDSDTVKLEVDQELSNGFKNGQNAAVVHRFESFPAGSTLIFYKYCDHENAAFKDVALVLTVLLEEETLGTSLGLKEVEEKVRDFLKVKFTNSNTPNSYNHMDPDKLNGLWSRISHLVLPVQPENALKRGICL

[20] = target: Alpha-bungarotoxin (Bungarus multicinctus) (UniProt P60615); test: compounds binding labelled alpha-BTX control protein – biochemical, small-molecule microarray, Alexa647 label, 635/667 nm fluorescence, artefact control for SMM control protein annotation, profiling panel (AID 1117); settings: alpha-BTX-A647 binding fluorescence, higher = more signal
Sequence of Alpha-bungarotoxin (Bungarus multicinctus) (P60615 whole entry, looked up): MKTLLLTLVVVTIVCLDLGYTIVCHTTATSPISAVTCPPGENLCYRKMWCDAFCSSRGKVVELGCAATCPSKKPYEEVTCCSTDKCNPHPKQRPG

Row | Compound | composite z-score [1] | composite z-score [2] | composite z-score [3] | z-score [4] | composite z-score [5] | composite z-score [6] | composite z-score [7] | composite z-score [8] | composite z-score [9] | composite z-score [10] | composite z-score [11] | z-score [12] | composite z-score [13] | composite z-score [14] | composite z-score [15] | composite z-score [16] | composite z-score [17] | composite z-score [18] | composite z-score [19] | composite z-score [20]
1 | C=CCCN(CC#C[C@H]1Oc2ccccc2S(=O)(=O)N2CCC[C@@H]12)S(=O)(=O)c1ccc(C)cc1 | 0.327 | -0.342 | -0.289 | 3.09 (inactive) | 0.371 | 0.0464 | 0.185 | 0.485 | 0.435 | 1.45 | 0.328 | -1.92 | 0.148 | -0.498 | -0.863 | -0.0125 | 0.0048 | -0.183 | 0.631 | -0.189
2 | COCCn1c(C(=O)N(C)C)cc2c1C[C@H]1CN(C(=O)c3ccccc3)[C@@](Cc3ccc(F)cc3)(C(=O)OC)[C@@H]21 | 0.205 | 1.15 | 0.843 | -1.12 (inactive) | 0.61 | 0.397 | -0.0331 | 0.126 | -0.567 | 0.692 | 1.3 | -0.285 | -0.0863 | 0.487 | 0.666 | 0.0559 | 0.385 | 0.873 | 0.153 | 0.305
3 | O=C(NCC(O)CO)[C@@]1(Cc2ccccc2)N=C(c2ccc(OCCCO)cc2)O[C@H]1c1ccccc1 (stereo not given in full) | 0.616 | 1.15 | 1.36 | -0.395 (inactive) | 0.698 | 0.591 | -1.2 | -0.378 | -0.72 | 0.661 | 0.546 | -0.99 | -1.13 | 2.01 | 1.36 | -0.241 | 0.334 | -0.57 | 2.48 | 1.77
4 | CCOC(=O)C1=CC[C@@H](c2ccccc2)N(S(=O)(=O)c2ccc(C)cc2)[C@H]1c1ccc(C#N)cc1 | 0.802 | 1.17 | 1.18 | -0.29 (inactive) | 0.278 | 1.29 | -0.18 | 0.272 | -0.972 | 0.676 | 1.2 | -2.11 | -0.266 | 1.95 | 1 | -0.0236 | 0.385 | 0.621 | 1.48 | 1.84
5 | [N-]=[N+]=NCc1ccccc1C[C@]1(C(=O)NCC(O)CO)COC(c2ccc(OCCCO)cc2)=N1 (stereo not given in full) | 1.08 | 1.22 | 1.5 | 1.1 (inactive) | -0.0207 | -0.493 | -1.13 | 0.324 | -0.372 | 0.462 | 0.912 | -1.84 | -0.645 | 2.44 | 0.911 | 0.188 | -0.0341 | 1.17 | 3.34 | 3.01
6 | O=C(N1CCCCC1)[C@]1(CCS(=O)(=O)c2ccccc2)N=C(c2ccc(OCCCO)cc2)O[C@@H]1c1ccccc1 | 1.26 | 1.02 | 1.08 | 0.25 (inactive) | 0.997 | 1.31 | -0.0354 | 0.536 | -0.142 | 1.29 | 0.876 | -3.16 | 0.101 | 1.91 | 1.02 | 0.055 | 1.49 | 0.56 | 0.917 | 2.56
7 | O=C1C2C=CC(C(O)CCc3ccccc3)N(Nc3ccccc3)C2C(=O)N1c1ccccc1 (stereo not given) | 0.692 | 1.18 | 1.29 | 0.35 (inactive) | 0.714 | 1.26 | -0.0133 | 0.425 | -0.194 | 0.205 | 0.0852 | 0.123 | -0.231 | 2.65 | 1.4 | 0.0797 | 0.382 | 1.11 | 2.2 | 3.09
8 | C#C[C@H](O[Si](C#CCCCCCC)(C(C)C)C(C)C)c1ccccc1 | -0.369 | -0.109 | -0.132 | -0.22 (inactive) | -0.0831 | 0.173 | -0.33 | -0.215 | -0.169 | 0.168 | 0.228 | 0.242 | -0.234 | -0.302 | -0.351 | -0.131 | -0.341 | 0.167 | -0.0173 | 0.0612
9 | Cc1cc(C)c(C(O)C2C=CC3C(=O)NC(=O)C3N2Nc2ccccn2)c(C)c1 (stereo not given) | -0.0405 | 0.118 | 0.862 | 1.43 (inactive) | 0.158 | 0.22 | -0.373 | 0.547 | -0.669 | 0.838 | 1.22 | 0.544 | -0.318 | 0.62 | 0.153 | -0.0596 | 0.0469 | 1.63 | 0.849 | 0.0525
10 | Cc1ccc(S[C@]2(C(=O)NCCN3CCOCC3)CC(=O)N(C3CCCCC3)[C@@H]2c2ccc(CO)cc2)cc1 | 1.35 | -0.0443 | 0.781 | 0.114 (inactive) | -0.103 | 0.606 | -0.551 | 0.181 | -0.55 | 0.602 | 1.29 | -1.82 | -0.55 | 1.06 | -0.39 | -0.0685 | -0.186 | 0.0373 | 0.347 | 0.711
11 | CCCC[C@H]1OB(O)C[C@H]2C1=C(C)Cn1c(=O)n(-c3ccccc3)c(=O)n12 | 0.161 | -0.291 | -0.67 | -0.293 (inactive) | 0.49 | 0.37 | 0.512 | 0.662 | 0.779 | 0.255 | 0.422 | -0.759 | 0.648 | -0.305 | -0.406 | -0.215 | -0.0035 | -0.426 | 0.363 | -0.149
